According to PubChem BioAssay (NCATS):
Inconclusive results are not listed. Where a call stands in place of a potency, no number is given. A number with no mark means an inactive call. Calls of active or inactive are those of the source. Calls come from the whole dose curve; as a rule, active = well fitted curve in the direction sought with a large enough effect; inconclusive = small, poorly fitted or top-dose-only effect, or another doubt; inactive = no such curve, though single readings can be large; an effect the other way counts as inactive or inconclusive.

Tests used:
[1] = Quantitative highthroughput screen to assess conditional lethalithy of NOMO1 cells grown in RPMI1640 with untreated serum (RPMI+s) (AID 1963876); note: nearly all actives have a fitted effect of over 35% in size
How it was run: (§1)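 Each medium arm—HPLM with 10% dialyzed FBS, or RPMI1640 with 5 mM glucose and 10% untreated or dialyzed FBS—was screened against an 11-point, 3-fold compound titration for 48 h at 37 °C, with CellTiter-Glo luminescence as endpoint.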

[2] = Quantitative highthroughput screen to assess conditional lethalithy of NOMO1 cells grown in RPMI1640 with dialyzed fetal bovine serum (RPMI+ds) (AID 1963877); note: nearly all actives have a fitted effect of over 30% in size; for viability: series mostly up to about 46 µM
How it was run: as §1

[3] = Quantitative highthroughput screen to assess conditional lethalithy of NOMO1 cells grown in Human Plasma-Like Medium with dialyzed fetal bovine serum (HPLM+ds) (AID 1963878); note: nearly all actives have a fitted effect of over 35% in size
How it was run: as §1

[4] = Quantitative highthroughput screen to assess conditional lethalithy of P12 Ichikawa cells grown in Human Plasma-Like Medium with dialyzed fetal bovine serum (HPLM+ds) (AID 1963879); conditions: Potency: viability; note: nearly all actives have a fitted effect of over 35% in size; for viability: series mostly up to about 46 µM
How it was run: as §1

[5] = Quantitative highthroughput screen to assess conditional lethalithy of P12 Ichikawa cells grown in RPMI1640 with dialyzed fetal bovine serum (RPMI+ds) (AID 1963880); conditions: Potency: P12-Ichikawa viability; note: nearly all actives have a fitted effect of over 35% in size
How it was run: as §1

[6] = Quantitative highthroughput screen to assess conditional lethalithy of P12 Ichikawa cells grown in RPMI1640 with untreated serum (RPMI+s) (AID 1963881); conditions: Potency: viability; note: nearly all actives have a fitted effect of over 35% in size; for viability: series mostly up to about 46 µM
How it was run: as §1

[7] = Quantitative highthroughput screen to assess conditional lethalithy of SEM cells grown in RPMI1640 with unreated serum (RPMI+s) (AID 1963883); note: nearly all actives have a fitted effect of over 35% in size
How it was run: as §1

[8] = Quantitative highthroughput screen to assess conditional lethalithy of SEM cells grown in RPMI1640 with dialyzed fetal bovine serum (RPMI+ds) (AID 1963884); note: nearly all actives have a fitted effect of over 35% in size; for viability: series mostly up to about 46 µM
How it was run: as §1

[9] = Cellular viability qHTS for adrenocortical cancer (ACC) cell line SW-13 (AID 1963989); conditions: SW-13 ACC cells viability, CellTiter-Glo, 48 h; activity (max response): stronger effect = lower value; note: nearly all actives have a fitted effect of over 65% in size;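 for activity (max response): cells grown in serum-free medium with ITS supplement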
How it was run: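 48 h treatment, SW-13 in ITS/DMEM serum-free; doses up to 46 uM; readout CellTiter-Glo luminescence; curve fit four-parameter logistic.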

[10] = Cellular viability qHTS for adrenocortical cancer (ACC) cell line NCI-H295R (AID 1963990); note: nearly all actives have a fitted effect of over 60% in size
How it was run: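 Compound titrations (up to 46 uM final) are applied to NCI-H295R cultures for 48 h at 37C. Viable cell number is estimated by CellTiter-Glo signal, normalised to DMSO and doxorubicin controls.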

[11] = Quantitative highthroughput screen to assess conditional lethalithy of SEM cells grown in Human Plasma-Like Medium with dialyzed fetal bovine serum (HPLM+ds) (AID 1963882); note: nearly all actives have a fitted effect of over 35% in size; for viability: series mostly up to about 46 µM
How it was run: as §1
Potency is the fitted concentration of half-maximal effect.

SMILES	Potency [1]	Potency [2]	Potency [3]	Potency [4]	Potency [5]	Potency [6]	Potency [7]	Potency [8]	activity (max response) [9] [%]	Potency [10]	Potency [11]	Potency [9]
CC=C1C2C=C(C)CC1(N)c1ccc(=O)[nH]c1C2 (centres undefined)	inactive	inactive	inactive	inactive	inactive	inactive	inactive	inactive				
C#CCN(C)CC1=Cc2ccccc2Oc2ccccc21	inactive	inactive	inactive	inactive	inactive	inactive			0.599	inactive		
Nc1cccc(S(=O)(=O)N2CCCN(S(=O)(=O)c3ccc4c(c3)OCCO4)CC2)c1	inactive	inactive	inactive	inactive	inactive	inactive	inactive		-19.9	inactive	inactive	
CC1=C(C(=O)O)N2C(=O)[C@@H](NC(=O)C(N)c3ccccc3)[C@H]2SC1 (some centres undefined)	inactive	inactive	inactive	inactive	inactive	inactive		inactive			inactive	
O=C(C=Cc1cccnc1)NCCCCC1CCN(C(=O)c2ccccc2)CC1	5.9 nM (active)	3.3 nM (active)	2.6 nM (active)	0.003 µM (active)	5.3 nM (active)	4.7 nM (active)	2.6 nM (active)	1.9 nM (active)				
C[C@H](NC(=O)c1sccc1OCc1ccc(Cl)cc1)c1ccccc1	inactive	inactive	inactive	inactive	inactive	inactive				28.2 µM (active)		25.1 µM (active)
CS(=O)(=O)c1ccc(Oc2cc(F)cc(C#N)c2)c2c1[C@H](O)C(F)(F)C2	inactive	inactive	inactive	inactive	inactive	inactive			10.8	inactive		
CN(C)CCc1c[nH]c2ccc(Cn3cncn3)cc12	1050 nM (active)	1180 nM (active)	833 nM (active)	1.18 µM (active)	935 nM (active)	1180 nM (active)		264 nM (active)			372 nM (active)	
O=C(C=CC#Cc1cccc(NS(=O)(=O)c2ccccc2)c1)NO	3720 nM (active)	3320 nM (active)	3320 nM (active)	2.35 µM (active)	2090 nM (active)	2090 nM (active)		2350 nM (active)			2640 nM (active)	
CCC(C)(C)c1ccc(CC(C)CN2C[C@@H](C)O[C@@H](C)C2)cc1 (some centres undefined)	inactive	inactive	inactive	inactive	inactive	inactive		inactive		18.4 µM (active)		
O=NN(CCCl)C(=O)NCCCl	inactive	inactive	inactive	inactive	inactive	inactive		inactive	15.2	inactive	inactive	
COc1cc(C)c(C=CC(C)=CC=CC(C)=CC(=O)O)c(C)c1C	inactive	inactive	inactive	inactive	inactive	inactive		inactive			inactive	
Cc1cc(O)c2c(c1)C(=O)c1cc(O)cc(O)c1C2=O	inactive	inactive	inactive	inactive	inactive	inactive		inactive	-8.42		inactive	
CC[C@H]1OC(=O)[C@H](C)[C@@H](O[C@H]2C[C@@](C)(OC)[C@@H](O)[C@H](C)O2)[C@H](C)[C@@H](O[C@@H]2O[C@H](C)C[C@H](N(C)C)[C@@H]2O)[C@](C)(OC)C[C@@H](C)C(=O)[C@H](C)[C@@H](O)[C@]1(C)O	inactive	inactive	inactive	inactive	inactive	inactive		inactive			inactive	
CC=C1NC(=O)[C@H]2CSSCCC=C[C@H](CC(=O)N[C@H](C(C)C)C(=O)N2)OC(=O)[C@H](C(C)C)NC1=O	41.8 nM (active)	52.6 nM (active)	37.2 nM (active)	0.0372 µM (active)	37.2 nM (active)	37.2 nM (active)	29.6 nM (active)	37.2 nM (active)				
Cc1cc(C=c2sc3nc4ccccc4n3c2=O)c(C)n1-c1ccccc1	inactive	inactive	inactive	inactive	inactive		inactive	inactive			inactive	
CCCCCCCN(CC)CCCC(O)c1ccc(NS(C)(=O)=O)cc1 (centres undefined)	inactive	inactive	inactive	13.2 µM (active)	18700 nM (active)				-11.3	inactive		
CN(C)CCCC1(c2ccc(F)cc2)OCc2cc(C#N)ccc21 (centres undefined)	inactive	inactive	inactive	inactive		inactive	inactive	inactive			inactive	
Nc1nc(=O)n([C@H]2CSC(CO)O2)cc1F (some centres undefined)	inactive	inactive	inactive	inactive		inactive	inactive					
